These results are taken from PubChem BioAssay (NCATS).

A number with no mark means an inactive call. Inconclusive results are not listed. Calls of active or inactive are those of the source. Calls come from the whole dose curve; as a rule, active = well fitted curve in the direction sought with a large enough effect; inconclusive = small, poorly fitted or top-dose-only effect, or another doubt; inactive = no such curve, though single readings can be large; an effect the other way counts as inactive or inconclusive.

Experiment [1] concerns the target Cytochrome P450 3A4 (Homo sapiens) (UniProt P08684). The experiment is described as follows: qHTS Assay for Inhibitors and Substrates of Cytochrome P450 3A4 (AID 884). For activity change, negative = inhibition: series mostly up to about 57 µM; % is set by controls: 0 for no effect and ±100 for the full control effect. Note: nearly all actives have a fitted effect of over 50% in size. Note: potency is the fitted concentration of half-maximal effect. The method, boiled down: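 Luminescent readout of luciferin produced by CYP3A4 (20 nM) dealkylation of Luciferin-PPXE, 25 uM (its KM). NADPH-driven reaction ran 60 min at RT after 10 min compound preincubation; data scaled to 57 uM ketoconazole as 100% inhibition.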
(In general: Quantitative high-throughput screening tests each substance at several concentrations.)

For experiment [2] the target is unchanged. As to the kind of experiment: qHTS Assay for Activators of Cytochrome P450 3A4 (AID 885). Note: nearly all actives have a fitted effect of over 65% in size. Note: potency is the fitted concentration of half-maximal effect. The method, boiled down:
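Luminescent readout of luciferin formed from 25 uM Luciferin-PPXE (KM level) by 20 nM CYP3A4 in 200 mM KPO4, with 60 min NADPH-driven reaction at room temperature after 10 min compound exposure. Ketoconazole (57 uM) defined 100% inhibition.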

Experiment [3] addresses Cytochrome P450 2C9 (Homo sapiens) (UniProt P11712). As to the kind of experiment: qHTS Assay for Inhibitors and Substrates of Cytochrome P450 2C9 (AID 883). For activity change, negative = inhibition: % is set by controls: 0 for no effect and ±100 for the full control effect. Note: nearly all actives have a fitted effect of over 60% in size. Note: potency is the fitted concentration of half-maximal effect. In outline:
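Signal: luciferase luminescence reporting luciferin produced by CYP2C9. Conditions: 10nM enzyme, Luciferin-H 100uM at KM, 25mM KPO4, 37C, 60 min NADPH-driven reaction. Reference: 57uM sulphaphenazole as 100% inhibition.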

The target in experiment [4] is Cytochrome P450 2D6 (Homo sapiens) (UniProt P10635). The experiment is described as follows: qHTS Assay for Inhibitors and Substrates of Cytochrome P450 2D6 (AID 891).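 For activity change, negative = inhibition: luciferin methyl ether substrate demethylated by CYP2D6 with NADPH regeneration; % is set by controls: 0 for no effect and ±100 for the full control effect.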 Note: nearly all actives have a fitted effect of over 60% in size. Note: potency is the fitted concentration of half-maximal effect. The method, boiled down: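 Luminescent read-out of luciferin formed by 5 nM human CYP2D6 demethylating 30 uM Luciferin-ME EGE (Km level) over 60 min at room temperature after NADPH regeneration addition. Data normalized to full inhibition by 1.43 uM quinidine.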
Sequence of Cytochrome P450 2D6 (Homo sapiens) (P10635 whole entry, looked up): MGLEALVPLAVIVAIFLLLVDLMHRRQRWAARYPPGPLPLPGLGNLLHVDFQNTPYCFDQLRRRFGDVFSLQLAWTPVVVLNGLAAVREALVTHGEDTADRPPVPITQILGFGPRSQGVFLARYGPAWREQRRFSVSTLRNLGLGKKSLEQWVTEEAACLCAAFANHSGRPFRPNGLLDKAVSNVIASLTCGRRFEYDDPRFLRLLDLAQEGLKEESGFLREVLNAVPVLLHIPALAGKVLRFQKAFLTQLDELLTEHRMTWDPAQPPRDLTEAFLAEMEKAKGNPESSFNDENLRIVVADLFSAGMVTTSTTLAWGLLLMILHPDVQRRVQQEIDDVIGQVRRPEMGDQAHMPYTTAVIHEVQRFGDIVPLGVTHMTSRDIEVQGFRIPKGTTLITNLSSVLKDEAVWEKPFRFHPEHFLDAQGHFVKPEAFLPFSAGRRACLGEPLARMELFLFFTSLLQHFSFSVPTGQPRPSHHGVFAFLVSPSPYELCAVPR

Experiment [5] addresses Cytochrome P450 2C19 (Homo sapiens) (UniProt P33261). The experiment is described as follows: qHTS Assay for Inhibitors and Substrates of Cytochrome P450 2C19 (AID 899). For activity, negative = inhibition: % is set by controls: 0 for no effect and ±100 for the full control effect. Note: nearly all actives have a fitted effect of over 60% in size. Note: potency is the fitted concentration of half-maximal effect. In outline:
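Signal comes from luciferase acting on luciferin released by CYP2C19-mediated hydroxylation of Luciferin-H EGE, 10uM (KM). Assay mix: 5nM enzyme, 50mM KPO4; 60 min at 37C with NADPH regeneration. Data normalized against 57uM ketoconazole.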

Experiment [6] has as its target Alpha-galactosidase (Coffea arabica) (UniProt Q42656). The experiment is described as follows: Counterscreen for Glucocerebrosidase Inhibitors: qHTS Assay for Coffee Bean alpha-Galactosidase at pH 4.5 (AID 957).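 Note: series mostly up to about 77 µM; plate controls were enzyme alone for no effect and no enzyme for full effect.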 The method, boiled down: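 Enzyme is added first (2 nM final), then compounds titrated from 0.7 nM to 77 uM, then 80 uM 4-methylumbelliferyl alpha-D-galactopyranoside; after 20 min at room temperature a pH 10 NaOH/glycine stop precedes fluorescence reading at 365/440 nm.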
Background: A counterscreen serves to expose hits that act by an unwanted route or on another target.

For experiment [7] the target is unchanged. As to the kind of experiment: Counterscreen for Glucocerebrosidase Inhibitors: qHTS Assay for Coffee Bean alpha-Galactosidase at pH 5.9 (AID 998).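 Note: plate controls were uninhibited enzyme for no effect and no-enzyme basal signal for full effect.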 The method, boiled down:
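Enzyme 2 nM + cpd (0.7 nM–77 uM titration) + 4-MU-alpha-Gal 80 uM, pH 5.9 citrate/Tween-20, RT 20 min, NaOH/glycine stop pH 10, fluor 365/440. Normalized to no-enzyme and full-activity controls; Hill-fit AC50.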

The nature of experiment [8]: Confirmation and Secondary Assay for Modulators of Hemoglobin Beta Chain Splicing at IVS2 654 locus (AID 910).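 Note: HeLa cells stably carrying EGFP split by mutant beta-globin IVS2-654 intron; % of control where 0% means no effect.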 In outline: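 HeLa cells stably expressing EGFP interrupted by β-globin IVS2-654 intron, seeded overnight in Opti-MEM/2% FCS, then treated 2 days at 37 °C. Restored splicing read as total peak GFP intensity per well by laser scanning cytometry (488 nm excitation, 500–520 nm emission); 500 nM antisense PNA as control.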

Experiment [9] in a line: Confirmation and Secondary Assay for Modulators of Hemoglobin Beta Chain Splicing at IVS2 705 locus (AID 930).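 Note: HeLa cells stably expressing the EGFP-705 splicing reporter; GFP fluorescence per well restored by corrected splicing of the IVS2-705 intron in EGFP; series mostly up to about 46 µM; % of control where 0% means no effect.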 In outline:
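HeLa cells stably carrying EGFP interrupted by mutant beta-globin intron 2 (IVS2-705) treated 2 days at 37C with compound; 500 nM antisense PNA as control. Correct splicing read as total peak GFP intensity per well by laser-scanning cytometry.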

Sequence of Cytochrome P450 2C9 (Homo sapiens) (P11712 whole entry, looked up): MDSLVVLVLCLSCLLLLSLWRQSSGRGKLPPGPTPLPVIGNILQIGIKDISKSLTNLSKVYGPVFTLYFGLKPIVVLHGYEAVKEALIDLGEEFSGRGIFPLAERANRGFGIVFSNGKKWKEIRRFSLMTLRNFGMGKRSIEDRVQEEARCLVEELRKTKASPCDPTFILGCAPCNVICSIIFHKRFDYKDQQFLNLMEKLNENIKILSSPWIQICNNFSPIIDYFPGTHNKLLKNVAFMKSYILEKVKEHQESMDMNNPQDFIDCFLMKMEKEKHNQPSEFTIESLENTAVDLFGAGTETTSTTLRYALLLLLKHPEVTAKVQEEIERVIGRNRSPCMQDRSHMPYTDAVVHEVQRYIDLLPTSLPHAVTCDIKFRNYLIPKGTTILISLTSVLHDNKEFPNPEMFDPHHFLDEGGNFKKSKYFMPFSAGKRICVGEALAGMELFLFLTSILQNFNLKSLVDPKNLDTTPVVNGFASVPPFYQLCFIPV
Sequence of Alpha-galactosidase (Coffea arabica) (Q42656 whole entry, looked up): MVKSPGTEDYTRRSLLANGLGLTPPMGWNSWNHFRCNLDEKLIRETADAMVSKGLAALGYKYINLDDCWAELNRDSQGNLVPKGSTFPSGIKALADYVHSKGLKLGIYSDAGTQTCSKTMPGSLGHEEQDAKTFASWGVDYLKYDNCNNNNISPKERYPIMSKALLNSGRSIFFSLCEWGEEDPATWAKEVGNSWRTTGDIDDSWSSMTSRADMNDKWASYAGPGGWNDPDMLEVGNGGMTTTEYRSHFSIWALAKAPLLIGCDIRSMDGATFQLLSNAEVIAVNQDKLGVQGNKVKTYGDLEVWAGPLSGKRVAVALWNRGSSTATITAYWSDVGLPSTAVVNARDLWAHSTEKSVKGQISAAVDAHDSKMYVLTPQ
Sequence of Cytochrome P450 2C19 (Homo sapiens) (P33261 whole entry, looked up): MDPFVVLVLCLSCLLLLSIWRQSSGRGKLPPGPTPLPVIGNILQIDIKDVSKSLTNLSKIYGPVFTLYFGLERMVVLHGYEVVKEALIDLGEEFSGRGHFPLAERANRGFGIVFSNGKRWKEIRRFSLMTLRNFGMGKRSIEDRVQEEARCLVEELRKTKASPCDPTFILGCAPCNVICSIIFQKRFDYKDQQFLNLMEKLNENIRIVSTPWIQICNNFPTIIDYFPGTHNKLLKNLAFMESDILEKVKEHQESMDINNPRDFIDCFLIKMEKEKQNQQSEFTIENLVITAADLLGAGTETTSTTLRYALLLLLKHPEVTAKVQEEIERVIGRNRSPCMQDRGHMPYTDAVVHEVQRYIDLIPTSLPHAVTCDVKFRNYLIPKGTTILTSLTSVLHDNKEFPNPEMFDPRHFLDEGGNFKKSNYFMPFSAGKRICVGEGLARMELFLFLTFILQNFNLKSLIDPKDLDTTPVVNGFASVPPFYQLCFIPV
Sequence of Cytochrome P450 3A4 (Homo sapiens) (P08684 whole entry, looked up): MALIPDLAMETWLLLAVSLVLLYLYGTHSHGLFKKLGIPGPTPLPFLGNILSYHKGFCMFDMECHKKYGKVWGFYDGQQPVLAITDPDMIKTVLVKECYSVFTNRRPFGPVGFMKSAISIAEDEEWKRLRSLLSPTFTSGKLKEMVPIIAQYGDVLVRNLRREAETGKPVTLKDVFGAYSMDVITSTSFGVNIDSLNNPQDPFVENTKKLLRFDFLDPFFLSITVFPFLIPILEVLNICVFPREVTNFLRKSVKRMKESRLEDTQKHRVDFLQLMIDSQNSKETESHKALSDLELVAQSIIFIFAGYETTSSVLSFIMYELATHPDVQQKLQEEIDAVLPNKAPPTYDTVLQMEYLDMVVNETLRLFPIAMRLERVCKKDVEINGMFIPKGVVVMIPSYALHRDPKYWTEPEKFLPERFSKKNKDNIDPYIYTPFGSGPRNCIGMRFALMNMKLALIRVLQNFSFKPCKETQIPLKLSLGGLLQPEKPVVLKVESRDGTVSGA

For the molecule `CC(C)CC(N)C1(c2ccc(Cl)cc2)CCC1` (centres undefined), the Potency in experiment [1] was 1.58 µM (active). The Potency result in experiment [2] was “inactive”.

For `C[C@@]12CCC3c4ccc(O)cc4CCC3C1CCC2O` (some centres undefined), in [1], the Potency entry is “inactive”.

As for `N#CC(C#N)=NNc1cccc(Cl)c1`, the Potency in experiment [1] was 1.26 µM (active). Also, the Potency result in experiment [2] was “inactive”.

`CC(C)C1C(=O)N2CCCC2[C@]2(O)O[C@@](NC(=O)[C@@H]3C=C4c5cccc6[nH]cc(c56)C[C@H]4N(C)C3)(C(C)C)C(=O)N12` (some centres undefined): the Potency in [1] was 1.26 µM (active). Further, the Potency entry in experiment [2] was “inactive”.

Turning to `CCC1CN2CCC1CC2C(Oc1cc2ccccc2c2ccccc12)c1ccnc2ccc(O)cc12` (centres undefined), the activity change, negative = inhibition is 22% [at 11.4 µM] in experiment [3], -10.8% [at 11.4 µM] in [1] and -1.58% [at 11.4 µM] in experiment [4]. Moreover, in experiment [5], the activity, negative = inhibition is 16.1% [at 11.4 µM].

With `C[C@@]12CC[C@H]3[C@@H](CCC4=CC(=O)CC[C@]43C)[C@H]1CC[C@H]2C(=O)CO`, the Potency result in experiment [1] was “inactive”.

`CC1=C2C(=COC(C)C2C)C(=O)C(C(=O)O)=C1O` (centres undefined): the Potency in experiment [1] is 15.8 µM (active). In experiment [2], the Potency result is “inactive”.

Take `CC1Cc2c(cnc3c2CN(C)CC3)CO1` (centres undefined): the activity change, negative = inhibition is 12.6% [at 11.4 µM] in experiment [3], -13.4% [at 11.4 µM] in experiment [1] and 10.1% [at 11.4 µM] in experiment [4]. Moreover, the activity, negative = inhibition in experiment [5] was 9.03% [at 11.4 µM].

With `O=C1C=CC(=O)c2c1ccc1c2ccc2ccccc21`, the Potency is 1.26 µM (active) in experiment [3] and 1.58 µM (active) in experiment [5].

Regarding `CC(=O)OC1CC[C@@]2(C)C3CC(=O)[C@]4(C)C(C(C)=O)=CCC4C3CC[C@H]2C1` (some centres undefined), the Potency result in experiment [1] is “inactive”. In [2], the Potency was 5.01 µM (active).

`COC(=O)[C@H]1C(=O)c2ccccc2O[C@@](C(=O)OC)(c2ccccc2)[C@@H]1c1ccccc1`: the Potency in [1] was 3.98 µM (active). Also, in experiment [2], the activity change, positive = activation is -63.3% [at 11.4 µM].

For the molecule `O=C1NO[C@@H]2CN[C@@H](C(=O)O)[C@H]12`, in [1], the Potency entry is “inactive”.

In the case of `COC(=O)[C@@H]1C[C@@]2(O)[C@@H](O)[C@@H](O)[C@@H](O)C[C@H]2N1Cc1cccnc1`, in experiment [1], the Potency result is “inactive”.

Turning to `O=C1NO[C@H]2[C@@H]1CN[C@@H]2C(=O)O`, the Potency entry in experiment [1] is “inactive”.

Take `c1ccc(-c2cc3c(nc2-c2ccccc2)CCNC3)cc1`: the activity change, negative = inhibition in experiment [3] was -10% [at 11.4 µM]; in experiment [4], 5.57% [at 11.4 µM]. Besides, the activity change, positive = activation in [2] is -45.7% [at 11.4 µM]. Moreover, the activity, negative = inhibition in experiment [5] was 24.9% [at 11.4 µM].

`CN1CCc2nc(CO)c(CO)cc2C1`: the activity change, negative = inhibition was 21.8% [at 11.4 µM] in experiment [3], -11.6% [at 11.4 µM] in experiment [1] and -13.1% [at 11.4 µM] in experiment [4]. The activity, negative = inhibition in experiment [5] is 81.3% [at 11.4 µM].

As to `O=[N+]([O-])c1ccc(S(=O)(=O)Cc2ccccc2)c([N+](=O)[O-])c1`, the values for the Potency in [3], in [1] and in experiment [5] were 3.16 µM (active), 0.316 µM (active) and 2 µM (active), respectively. Besides, in [2], the activity change, positive = activation is -105% [at 11.4 µM].

Regarding `COc1cc2c3cc1Oc1c(OC)c(OC)cc4c1[C@@H](Cc1ccc(O)c(c1)Oc1ccc(cc1)C[C@@H]3N(C)CC2)N(C)CC4`, the Potency in experiment [1] was 20 µM (active). Also, in experiment [2], the Potency result is “inactive”.

With `CC1=CC[C@@H]2[C@@H](C1)c1c(O)cc(CC#CCCCNS(C)(=O)=O)cc1OC2(C)C`, the Potency in [1] was 2.51 µM (active). Moreover, the Potency result in experiment [2] was “inactive”.

For the molecule `O=S(=O)(O)c1cc(N=C=S)ccc1/C=C/c1ccc(N=C=S)cc1S(=O)(=O)O`, in [1], the Potency was 12.6 µM (active). Besides, in experiment [2], the Potency result is “inactive”.

Consider `CC[C@H](C(=O)[C@H](C)[C@H](O)[C@H](C)CCc1ccc(C)c(O)c1C(=O)O)[C@H]1O[C@](CC)([C@@H]2CC[C@@](O)(CC)[C@H](C)O2)C[C@H]1C`, for which the Potency in experiment [1] is 7.94 µM (active).

In the case of `O=C(OC1Cc2c(O)cc(O)cc2OC1c1cc(O)c(O)c(O)c1)c1cc(O)c(O)c(O)c1` (centres undefined), the Potency in [1] was 20 µM (active). The Potency result in experiment [2] was “inactive”.

Turning to `O=c1c2ccccc2c2ccccc2c(=O)n1-c1cc2c3ccccc3ccc2c2ccccc12`, the values for the Potency in [3] and in experiment [5] were 0.316 µM (active) and 0.158 µM (active), respectively.

Consider `Nc1nc(N)c2nc(CNc3ccc(C(=O)N[C@H](CCC(=O)O)C(=O)O)cc3)cnc2n1`, for which the Potency result in experiment [3] was “inactive”. The result in experiment [6] and in [7] was inactive.

For `c1cc(Cc2cnc[nH]2)ccn1`, in experiment [1], the Potency was 3.98 µM (active).

In the case of `CC(=O)[C@]1(O)CCC2C3C=C(Cl)C4=CC(=O)C5CC5[C@@]4(C)C3CC[C@]21C` (some centres undefined), the Potency result in [1] is “inactive”.

On to `COCOc1ccc(Br)cc1C(=O)/C=C\c1ccc2c(c1)OCO2`, for which the Potency in [3] is 2 µM (active); in experiment [1] it was 3.16 µM (active); in experiment [4], 3.16 µM (active); in experiment [5], 0.0631 µM (active).

Turning to `C=C(CO)C1Cc2c(ccc3c2OC2COc4cc(OC)c(OC)cc4C2C3=O)O1` (centres undefined), the Potency in experiment [1] was 31.6 µM (active).

`CCCCCCCCCc1ccc(OCCOCCOCCOCCOCCOCCOCCOCCOCCO)cc1`: the Potency in [1] was 31.6 µM (active).

As for `CC1=C(CC[C@H](C)CO)O[C@@H]2C[C@@H]3[C@H]4CC[C@H]5C[C@@H](O)CC[C@]5(C)[C@@H]4CC(=O)[C@@]3(C)[C@@H]12`, in experiment [1], the activity change, negative = inhibition is 87.6% [at 11.4 µM]. Moreover, in experiment [2], the Potency was 3.98 µM (active).

With `Clc1cc(Cl)c(Cl)c(Cl)c1Cl`, in experiment [1], the Potency entry is “inactive”.

Consider `CCCCCCCCCC[Si](C)(C)CCC(=O)N[C@@H](Cc1ccc(C)cc1)c1ccccc1`, for which, in experiment [3], the Potency entry was “inactive”. The molecule was classed as inactive in experiment [6] and in experiment [7].

As to `CC(=O)c1c(O)c(C)c(O)c2c1OC1=CC(=O)C(C(C)=O)C(=O)C12C` (centres undefined), in experiment [2], the Potency entry is “inactive”.

For the molecule `CC1(C)C(=O)[C@@H]2OC2[C@@]2(C)C1CC(O)[C@]1(C)C2CC[C@@]2(C)C(c3ccoc3)OC(=O)C3OC312` (some centres undefined), in experiment [1], the Potency is 1 µM (active). Also, the Potency entry in [2] and in [8] was “inactive” each time. For the same molecule, in [9], the molecule was called inactive.

On to `CC(=O)OC1C[C@]2(C)C(C(C)=O)CCC2C2CCC3=CC(=O)CC[C@@]3(C)C12` (some centres undefined), for which the Potency in experiment [1] is 7.94 µM (active). For the same molecule, the Potency entry in experiment [2] was “inactive”.
